# LGR2 inh = inhibitors of bursicon-induced Drosophila LGR2 receptor cAMP signaling; 380,000 tested, 0.35% active; inhibition, % at 9.99 µM; HEK293 LGR2, CRE-luciferase, bursicon-stimulated, 4 h;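 active = drop in luminescence signal, shown as inhibition above about 50% in the replicate tests, limit read from the data, passing the limit was not always enough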;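 also: agonist challenge used bursicon conditioned medium at about half maximal strength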
# Shn3 inh set2 = reduces Shn3 3'UTR luciferase signal in osteoblasts; Clone20 osteoblast Shn3 3'UTR firefly luciferase, 24 h; inhibition, % at 12.5 µM; 360,000 tested, 0.52% active; AID 588674;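 active = mean inhibition of at least 75% with every replicate also reaching 75%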;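 also: 0% = median of neutral control wells and 100% = pilot-screen positive control compound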
# KKLEB tox = CF airway cell cytotoxicity counter-screen | KKLEB CF airway cells viability, ATPlite luminescence, overnight; hits give low values; cells stimulated with P. aeruginosa culture filtrate | AID 602141 | activity change (cytotoxicity), % at 5 µM | 360,000 tested, 0.36% active;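 active = corrected activity change at or below -50% at 5 µM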
# CF NFkB inh = inhibitors of cystic fibrosis induced NF-kB; AID 588850; KKLEB NF-kB-GFP reporter, PAF-induced, GFP fluorescence overnight; inhibition, % at 5 µM; 360,000 tested, 0.86% active;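 active = at least 50% inhibition at 5 µM, scaled per plate between neutral and stimulator controls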;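 also: PAF is a Pseudomonas aeruginosa culture filtrate used as stimulus; plate controls were PAF-stimulated DMSO wells for no effect and unstimulated DMSO wells for full effect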
# PAX8 inh HTS = inhibitors of PAX8 transcriptional activity in RMG-I cells; RMG-I TPO-luciferase reporter, SteadyGlo, 24 h; inhibition, % at 12.6 µM; 360,000 tested, 1.2% active; AID 652154;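 active = mean replicate inhibition at least 60% with every replicate also reaching 60%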;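 also: luciferase light reporting Pax8 driven TPO promoter activity; plate controls were median of neutral control wells for no effect and mitoxantrone controls for full effect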
# EWS-Fli inh = blocks EWS/Fli oncoprotein-driven transcription; AID 651661; inhibition, % at 12.6 µM; A673 NR0B1-luciferase reporter, viability-normalised; 350,000 tested, 0.67% active;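 active = mean inhibition of at least 50% after viability correction, with every replicate also passing that limit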;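 also: firefly luciferase signal divided by Alamar Blue viability fluorescence both relative to DMSO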
# Starred values were filed as active, the others as inactive; ? = inconclusive; . = no result shown. A selection: hits, their analogues and other compounds. The true share with any hit is near 2%.
SMILES,LGR2 inh,Shn3 inh set2,KKLEB tox,CF NFkB inh,PAX8 inh HTS,EWS-Fli inh
O=C1/C(=C\c2ccc(Cl)c(Cl)c2)CN(C(=O)CCN2CCOCC2)C/C1=C/c1ccc(Cl)c(Cl)c1,91*,99*,-78*,90*,89*,56*
CCCCCCN1C2=NCCN2c2ccccc21,.,-8,-14,11,.,.
CN(CC(=O)Nc1cccc(F)c1)C(=O)CCCc1cccs1,-8,30,9,3,97*,-7
CC=Cc1ccc2n(c1=O)C[C@H]1[C@H](CO)[C@@H](C(=O)N[C@@H](C)c3ccccc3)N(C(=O)c3cnccn3)[C@@H]21 (mixture of isomers),0,.,.,.,3,-1
O=C(/C(=C/O)N=Nc1ccccc1)c1ccncc1,.,-1,3,-15,.,.
Cc1oc2c(c1C(=O)O)C(=O)c1ccccc1C2=O,-6,-21,11,39,30,-39
CC=Cc1ccc2n(c1=O)C[C@@H]1[C@@H](CO)[C@H](C(=O)N[C@@H](C)c3ccccc3)N(C(=O)c3cnccn3)[C@H]21 (mixture of isomers),-13,.,.,.,-5,3
Cc1ccc(S(=O)(=O)NCC[C@@H]2CC[C@H](NC(=O)NC(C)C)[C@@H](CO)O2)cc1,-3,.,.,.,-19,3
COC1=CC(=O)c2ccccc2C1=O,.,36,-29,91*,.,.
C[C@H]1CCCCO[C@@H](CN(C)C(=O)CCC(F)(F)F)[C@@H](C)CN([C@@H](C)CO)C(=O)c2cc(NC(=O)c3ccccc3)ccc2O1,-3,.,.,.,-6,1
Cn1nnnc1Sc1ncnc2scc(-c3ccc(F)cc3)c12,.,93*,-45,60*,108*,.
C[C@@H]1CCCCO[C@H](CN(C)Cc2ccc(Cl)c(Cl)c2)[C@@H](C)CN([C@@H](C)CO)C(=O)c2cc(NC(=O)c3ccccc3)ccc2O1,13,.,.,.,82*,16
CCCN(C)C[C@@H]1Oc2cc(C#Cc3ccncc3)ccc2S(=O)(=O)N([C@H](C)CO)C[C@@H]1C,6,.,.,.,.,66*
COC(=O)c1ccccc1NC(=O)CSCC(=O)Nc1ccccc1,.,13,-69*,-4,-11,.
COc1ccc(OCC(=O)Nc2cccc(NC(=O)COc3ccc(OC)cc3)n2)cc1,.,-37,-63*,49,.,.
CC(=O)CSc1ccc(-c2nc3cc(C)c(C)cc3[nH]2)cn1,98*,69,-17,-6,69*,69*
COc1ccc(CCNc2ncnc3sc(C)cc23)cc1OC,3,89*,-3,5,41,10
CNC[C@H]1Oc2ccc(NS(=O)(=O)c3ccccc3)cc2C(=O)N([C@H](C)CO)C[C@H]1C,-5,.,.,.,5,-1
Cc1cc(C)n(-c2nc(NCCN(C)C)c3c4c(sc3n2)CCCC4)n1,47,20,-25,27,97*,19
COc1ccc(N(C(=O)c2snc(C(N)=O)c2N)C(C(=O)NCc2ccccc2)c2ccc(O)cc2)cc1 (centres undefined),9,-3,-1,-3,12,8
COc1cc(/C=C2/CCCC(C(=O)C(F)(F)F)=C2O)ccc1O,-3,-30,-4,19,-12,7
CC(=O)N1CC(=O)N2[C@H](C1)[C@@H](c1ccc(C#CC(C)C)cc1)[C@@H]2CO,-3,.,.,.,14,-10
COCC#Cc1ccc([C@H]2[C@@H](CO)N3C(=O)CN(C(=O)c4cccnc4)C[C@H]23)cc1,-10,.,.,.,.,4
O=C(C1CCCC1)N1CC[C@@H]2[C@H](CO)Nc3ccc(Br)cc3[C@@H]21,-9,.,.,.,.,-6
O=C1Cc2c([nH]c3ccc([N+](=O)[O-])cc23)-c2ccccc2N1,76*,53,-29,84*,.,-39
C[C@@H]1CCCCO[C@H](CN(C)Cc2ccncc2)[C@H](C)CN([C@@H](C)CO)C(=O)c2cc(NC(=O)C3CCCCC3)ccc2O1,11,.,.,.,67*,?
COc1ccccc1C#Cc1ccc([C@H]2[C@@H](C#N)N(C(=O)C3CC3)[C@H]2CO)cc1,-16,.,.,.,66*,-26
CCOC(=O)N1CCN(C(=O)C2CCN(C(=O)c3ccccc3C)CC2)CC1,-1,93*,-13,36,51,25
C[C@@H]1CN([C@H](C)CO)C(=O)c2cc(NC(=O)c3ccncc3)ccc2O[C@@H](C)CCCCO[C@@H]1CN(C)C(=O)C1CCCCC1,-4,.,.,.,3,-8

# Screens deposited in PubChem by several laboratories.
